A selection: hits, their analogues and other compounds. The true share with any hit is near 4.3%.
PfHsp40 rescue = rescue of yeast from PfHsp40 toxicity, primary screen, S. cerevisiae, ATP luminescence; S. cerevisiae expressing PfHsp40, growth rescue; growth rescue, % at 12.5 µM; 340,000 compounds, 0.68% hits; AID 504582, 2011; in the data active = growth rescue above about 28%, passing the limit was not always enough; inconclusive = no clear call, values can overlap the other calls;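 note: yeast W303a lacking pdr1 and pdr3 grown in galactose medium; growth measured after three days at 30 °C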
BoNT-A LC inh2 = BoNT/A light chain protease inhibitors, primary screen, biochemical, flow cytometry, MLPCN library; multiplex microsphere protease substrate cleavage; 360,000 compounds, 0.17% hits; Botulinum neurotoxin type A light chain protease (Clostridium botulinum A str. ATCC 3502); inhibition, % at 10 µM; note: plate controls were buffer without enzyme for full effect and enzyme alone for no effect
MazEF act = activators of E. coli MazEF toxin-antitoxin RNase, primary screen, biochemical, fluorescence, uHTS; Endoribonuclease toxin MazF (Escherichia coli (strain K12)), P0AE70; activation, % at 20 µM; 350,000 compounds, 0.32% hits; FAM/BHQ RNA-DNA oligo cleavage fluorescence, 5 h; AID 504720, 2011; in the data active = activation above about 50%
BoNT-F LC inh = BoNT/F light chain protease inhibitors, primary screen, biochemical, flow cytometry, MLPCN library | inhibition, % at 10 µM | Multiplex microsphere protease cleavage assay | 360,000 compounds, 0.22% hits | Botulinum neurotoxin type F light chain protease (Clostridium botulinum); in the data active = inhibition above about 35%, passing the limit was not always enough; inconclusive = no clear call, values can overlap the other calls; note: plate controls were buffer without enzyme for full effect and enzyme alone for no effect
Anthrax LF inh2 = Bacillus anthracis LF protease inhibitors, primary screen, biochemical, multiplex microsphere, MLPCN library; multiplex microsphere protease cleavage assay; 360,000 compounds, 0.12% hits; AID 588501, 2011; inhibition, % at 10 µM; Lethal factor (Bacillus anthracis), P15917; note: plate controls were buffer without enzyme for full effect and enzyme alone for no effect
Target sequence (P15917 whole entry, looked up): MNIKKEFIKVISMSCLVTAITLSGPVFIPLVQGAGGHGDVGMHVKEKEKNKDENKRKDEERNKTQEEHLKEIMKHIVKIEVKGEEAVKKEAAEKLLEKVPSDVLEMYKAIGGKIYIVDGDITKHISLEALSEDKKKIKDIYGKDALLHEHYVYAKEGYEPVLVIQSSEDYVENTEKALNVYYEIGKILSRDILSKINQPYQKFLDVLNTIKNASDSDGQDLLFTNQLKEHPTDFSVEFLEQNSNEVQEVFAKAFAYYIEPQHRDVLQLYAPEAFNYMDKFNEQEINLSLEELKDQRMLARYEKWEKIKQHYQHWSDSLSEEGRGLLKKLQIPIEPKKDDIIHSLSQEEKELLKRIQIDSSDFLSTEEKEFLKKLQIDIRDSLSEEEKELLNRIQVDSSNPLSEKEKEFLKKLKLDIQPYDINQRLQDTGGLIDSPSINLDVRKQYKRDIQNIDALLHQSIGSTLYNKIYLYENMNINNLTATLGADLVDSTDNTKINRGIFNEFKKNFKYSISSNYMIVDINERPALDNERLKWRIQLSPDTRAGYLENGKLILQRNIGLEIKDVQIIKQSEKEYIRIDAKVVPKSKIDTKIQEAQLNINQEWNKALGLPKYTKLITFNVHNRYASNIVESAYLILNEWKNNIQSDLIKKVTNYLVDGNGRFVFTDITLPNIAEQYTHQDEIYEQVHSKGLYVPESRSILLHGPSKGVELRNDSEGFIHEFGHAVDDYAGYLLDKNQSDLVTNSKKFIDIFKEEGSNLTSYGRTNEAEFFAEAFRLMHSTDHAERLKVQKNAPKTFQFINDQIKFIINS
Bead autofluor = compound fluorescence in toxin protease inhibitor counterscreen; 360,000 compounds, 3.1% hits; AID 624483; fluorescence intensity (test concentration not listed); compound autofluorescence counterscreen, microsphere flow cytometry; stronger effect = higher value; in the data active = fluorescence intensity above about 16000; inconclusive = no clear call, values can overlap the other calls
The depositor's hits bear a star; ? = inconclusive; / = not tested or not shown. Cut-off read from the data, not from the text of the source, unless noted: active = inhibition above about 30%; inconclusive = no clear call, values can overlap the other calls; inactive = below that.

SMILES	PfHsp40 rescue	BoNT-A LC inh2	MazEF act	BoNT-F LC inh	Anthrax LF inh2	Bead autofluor
O=C(CCS(=O)(=O)Cc1ccccc1)N1CCc2ccccc2C1	-0.4	3.8	-4.7	2.3	-5.0	21963*
CCC(=NCc1cc(OC)cc(OC)c1)c1c(O)n(C)c(=O)n(C)c1=O	1.1	?	3.9	-2.2	-4.7	24024*
COc1ccccc1CC(=O)Nc1cc2oc3ccccc3c2cc1OC	-0.2	4.7	0.1	34.5*	3.0	3972
CC(C)(C)NC(=O)C(c1ccccc1F)N(Cc1ccco1)C(=O)c1csnn1 (stereo unspecified)	1.2	-1.0	3.5	0.9	-0.6	16964*
CN(C)c1nc(Oc2ccc(=O)n(-c3ccccc3)n2)nc(N2CCOCC2)n1	1.6	?	-9.5	0.2	0.2	21946*
c1nc(NC2CCCCC2)c2[nH]cnc2n1	-1.1	-0.1	-2.0	0.4	1.8	19676*
Nc1nc(SCC(=O)NCc2ccccc2)[nH]c(=O)c1NC(=O)c1ccccc1F	-1.5	0.8	-10.8	-0.7	2.0	2418
Cc1cccc(NC(=O)c2sc3nc(-c4ccccc4)cn3c2C)n1	1.6	2.0	-7.5	1.8	5.0	12530
CC(Oc1ccccc1)C(=O)NNC(=O)c1ccccn1 (stereo unspecified)	0.0	-0.9	-1.5	0.2	1.8	2500
CN(C(=S)Nc1ccccc1F)C1(c2ccccc2Cl)CCCCC1=O (stereo unspecified)	-0.3	-1.4	2.9	-4.1	-5.2	20195*
O=S(=O)(NC(=NCc1ccccc1)c1ccccc1)c1ccccc1	-0.8	-0.3	11.5	-18.6	-0.6	3555
Cc1cc2c(n1-c1ccc(C(N)=O)cc1)CC(C)(C)CC2=O	0.2	?	2.2	-3.0	-1.6	22230*
CC(=O)N1CCN(c2ccc(S(=O)(=O)N3CCCCC3)cn2)CC1	-0.1	-3.6	2.2	-6.7	2.0	18018*
O=C1CC(N2CCC(c3nc4ccccc4o3)CC2)C(=O)N1c1cc(Cl)cc(Cl)c1 (stereo unspecified)	0.4	0.9	2.0	-0.9	-0.7	22844*
COc1ccc(S(=O)(=O)N2CCOCC2)cc1NC(=O)CN1CCCc2ccccc21	-0.4	-1.0	1.0	-10.5	-11.4	4529
CCOCCCN(C(=O)Cn1nnc(-c2ccc(OC)c(OC)c2)n1)C(C(=O)NCC1CCCO1)c1ccc(F)cc1 (stereo unspecified)	0.5	-0.3	-6.6	16.8	0.2	3523
CCOC(=O)c1cccnc1SCC(=O)NCc1ccccc1	0.7	0.7	4.6	0.6	-1.9	19817*
O=C(NC[C@@H]1CCCO1)c1cccc2c1C(=O)c1ccc(N3CCOCC3)cc1S2(=O)=O	-2.3	-0.2	-29.6	0.6	-1.7	3924
Cc1noc(C)c1C(=O)N1CCN(Cc2ccccc2)CC1	-1.1	-2.6	0.2	-22.8	2.5	5001
Cc1cccc2c1OCC/C2=N\NC(=O)COc1ccccc1	0.9	-1.7	1.0	-1.1	-0.1	20669*
CC(C)CCN(C(=O)C1CSC2(C)CCC(=O)N12)c1c(N)n(Cc2ccccc2)c(=O)[nH]c1=O (stereo unspecified)	1.4	1.4	6.2	3.2	0.2	?
Cn1c(=O)c(NC2CCCCC2)c2c3c(cccc31)C(=O)c1ccccc1-2	/	44.3*	-495.0	10.7	23.3	8853
COC(=O)C(NC(=O)c1ccccc1)c1ccccc1 (stereo unspecified)	-2.0	-3.7	12.1	-5.0	0.8	25637*
COc1ccc([C@H]2CC(=O)C[C@@H](CCn3cc(-c4nccn4C)nn3)O2)cc1	/	-0.6	/	5.7	-10.8	3996
Fc1cccc(CO/N=C/c2c(-c3ccccc3)nc3ccc(Cl)cn23)c1	0.3	-1.0	-13.3	-3.7	-0.3	16783*
SMILES	PfHsp40 rescue	BoNT-A LC inh2	MazEF act	BoNT-F LC inh	Anthrax LF inh2	Bead autofluor
COc1ccccc1C(=O)COC(=O)Cc1c[nH]c2ccccc12	-0.1	6.5	5.9	32.8	5.1	5107
COc1ccc([C@H]2CC(=O)C=C(c3cccc(OC(F)(F)F)c3)C2)cc1	9.3	-0.4	-5.0	-0.3	1.8	3871
O=C(NC1CCSc2ccccc21)c1ccc([N+](=O)[O-])cc1 (stereo unspecified)	-1.4	0.6	-0.6	6.5	-3.0	5711
CC1CN(C2CCN(S(=O)(=O)c3ccc(F)cc3)CC2)CC(C)O1 (stereo unspecified)	0.1	-5.8	4.3	-10.1	0.4	18932*
COc1ccc(-c2noc(Cn3cc(S(=O)(=O)N4CCCC4)ccc3=O)n2)cc1	-1.0	1.0	-1.1	6.9	-4.9	?
Cc1ccc(S(=O)(=O)NCCCNC(=O)c2ccccc2)cc1	-0.4	-2.2	1.1	-3.9	-2.2	23361*
CCn1c(Cc2ccccc2)nnc1SCC(=O)OC(C)C	-0.1	6.6	-1.5	7.1	3.1	21705*
O=C(Nc1ccc2c(c1)OCO2)N1CCN(C/C=C/c2ccccc2)CC1	0.9	-1.5	-4.8	-4.1	-1.7	17067*
O=C(CNC(=O)c1cccs1)Nc1cccc(S(=O)(=O)N2CCOCC2)c1	0.7	6.6	-1.8	0.3	3.8	4355
COc1ccc(N2CCN(C(=O)c3ccc(-n4nc(C)cc4C)cc3)CC2)cc1	0.0	-3.6	-0.2	-7.9	-2.6	25032*
Clc1ccc(Cl)c(-c2ccc(/C=N/c3ncn[nH]3)o2)c1	-0.3	?	2.6	1.2	-12.3	22627*
CCCn1nc(CC(=O)O)c2ccccc2c1=O	1.0	0.1	4.6	5.3	0.2	2754
CCCCn1nnc(NC(=O)C(c2ccccc2)c2ccccc2)n1	-0.5	-0.2	-13.1	-6.5	-9.7	4534
Cc1cc(NC(=O)CSc2ccc(Cl)cc2)no1	-0.1	2.0	-4.5	1.6	-0.6	22791*
CC1=C(C(=O)OCc2ccccc2)C(c2ccc(C#N)cc2)NC(=O)N1CCCC(=O)O (stereo unspecified)	0.3	-1.2	1.9	-3.9	1.9	4034
CCOc1ccc(N(CC(=O)NCCc2ccccc2)S(=O)(=O)c2ccccc2)cc1	-0.1	-1.1	0.7	-18.1	-4.4	3982
CCOC(=O)c1cc(C)sc1N1C(=O)C2C3C=CC(C3)C2C1=O (stereo unspecified)	0.3	-2.0	6.3	-3.5	-0.1	24106*
CCOC(=O)C1CCCN(CCC(=O)Nc2c(C(=O)OC)[nH]c3cc(OC)ccc23)C1 (stereo unspecified)	0.2	?	1.1	5.8	-2.3	19014*
COc1cnc(SCc2c(Cl)cccc2Cl)nc1Cl	-0.1	-3.4	-6.4	-7.1	-6.7	20944*
CCOc1cccc(CNCCc2c(C)[nH]c3ccc(OC(F)(F)F)cc23)c1O	-1.1	-0.2	51.8*	-66.4	0.1	4230
COc1cccc(CN(C)C(=O)c2cccc(OC3CCN(C4CCCC4)CC3)c2)c1	-0.6	0.9	1.9	-1.5	-3.3	3381
CN(C)C(CNc1ncnc2sccc12)c1cccs1 (stereo unspecified)	0.3	0.6	5.5	-1.8	-1.0	3366
